Source: ChEMBL document CHEMBL3988442, “University of Dundee, Small-Polar-MMV Screening Library” (2021)
For some of these results: Entries with a potency or affinity are not part of this list.

Tests used:
Design in all cases: scale not given: direction of the effect not stated beside the values
[1] = target: Protein translocase subunit SecA (Escherichia coli (strain K12)) (UniProt P10408); test: Assay to Identify E. coli SecA ATPase Inhibitors; type: functional; settings: 30 µM
[2] = target: T1, Ubiquitin-activating enzyme e1, putative (Leishmania donovani (strain BPK282A1)) (UniProt E9BSI1); test: Leishmania donovani Ubiquitin Activating Enzyme (LdE1); type: functional; settings: 30 µM
T1 sequence (whole entry): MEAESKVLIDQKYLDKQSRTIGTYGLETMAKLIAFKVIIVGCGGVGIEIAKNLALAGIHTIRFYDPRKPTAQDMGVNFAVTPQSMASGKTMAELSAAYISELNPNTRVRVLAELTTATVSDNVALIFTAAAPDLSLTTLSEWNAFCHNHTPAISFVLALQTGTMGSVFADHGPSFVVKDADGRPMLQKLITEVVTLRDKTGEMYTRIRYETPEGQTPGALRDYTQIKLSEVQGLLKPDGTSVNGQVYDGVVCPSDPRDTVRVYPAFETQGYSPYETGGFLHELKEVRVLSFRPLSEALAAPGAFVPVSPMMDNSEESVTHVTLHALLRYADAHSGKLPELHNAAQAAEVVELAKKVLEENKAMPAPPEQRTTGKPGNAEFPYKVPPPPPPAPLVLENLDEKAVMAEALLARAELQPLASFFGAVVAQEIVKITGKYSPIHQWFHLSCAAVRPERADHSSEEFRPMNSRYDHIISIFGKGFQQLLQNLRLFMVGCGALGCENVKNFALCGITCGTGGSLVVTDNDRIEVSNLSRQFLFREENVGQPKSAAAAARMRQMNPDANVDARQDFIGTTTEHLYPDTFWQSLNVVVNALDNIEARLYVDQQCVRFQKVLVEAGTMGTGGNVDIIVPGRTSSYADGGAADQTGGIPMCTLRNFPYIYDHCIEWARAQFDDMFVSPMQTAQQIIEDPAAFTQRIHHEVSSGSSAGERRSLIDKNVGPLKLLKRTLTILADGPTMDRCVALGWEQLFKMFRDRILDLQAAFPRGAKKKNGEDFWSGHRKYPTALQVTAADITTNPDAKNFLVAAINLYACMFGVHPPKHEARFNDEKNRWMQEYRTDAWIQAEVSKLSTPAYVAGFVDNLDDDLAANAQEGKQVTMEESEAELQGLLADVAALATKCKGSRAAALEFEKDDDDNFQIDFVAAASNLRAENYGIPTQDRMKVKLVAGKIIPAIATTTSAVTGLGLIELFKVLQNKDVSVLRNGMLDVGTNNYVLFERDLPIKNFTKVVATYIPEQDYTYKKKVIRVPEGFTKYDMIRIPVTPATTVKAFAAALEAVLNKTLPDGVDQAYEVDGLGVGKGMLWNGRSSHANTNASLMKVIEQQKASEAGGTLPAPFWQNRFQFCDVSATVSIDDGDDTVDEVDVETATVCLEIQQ

[3] = target: AMP-activated protein kinase, AMPK (Homo sapiens) (UniProt P54646+O43741+P54619+Q9UGJ0+Q9Y478+Q13131+Q9UGI9); test: AMP-dependent Kinase enzyme assay. An in vitro enzyme assay that detects ADP turnover that is directly proportional to AMPK activity. This uses naive AMPK that is activated during the assay with MK-8722; type: functional; settings: 30 µM
[4] = target: Sialic acid-binding Ig-like lectin 9 (Homo sapiens) (UniProt Q9Y336); test: Hs-Siglec9 ALPHAscreen SOP 20170721; settings: 10 µM
[5] = tested on: Trypanosoma cruzi; test: Trypanosoma cruzi phosphomannomutase and mannose-1-phosphate guanylyltransferase assay; type: functional; settings: 10 µM
[6] = target: T2, Arginase-2, mitochondrial (Homo sapiens) (UniProt P78540); test: in vitro enzyme assay to detect the production of urea directly proportional to the activity of Arginase II; type: functional; settings: 33.3 µM; also: in the data most compounds retested in dose-response had high values
T2 sequence (whole entry): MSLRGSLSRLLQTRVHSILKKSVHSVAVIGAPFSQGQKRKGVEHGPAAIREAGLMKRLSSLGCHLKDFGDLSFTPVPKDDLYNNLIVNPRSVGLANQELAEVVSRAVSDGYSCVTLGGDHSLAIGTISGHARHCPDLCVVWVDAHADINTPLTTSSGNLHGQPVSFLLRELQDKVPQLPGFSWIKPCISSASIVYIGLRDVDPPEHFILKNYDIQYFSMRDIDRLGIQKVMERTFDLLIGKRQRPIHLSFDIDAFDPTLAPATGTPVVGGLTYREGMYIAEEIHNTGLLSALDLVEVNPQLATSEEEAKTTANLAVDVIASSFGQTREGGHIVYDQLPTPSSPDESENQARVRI

[7] = target: T3, Proteasome subunit beta (Trypanosoma cruzi) (UniProt O96673); test: Trypanosoma cruzi proteasome chymotrypsin-like activity (TcProtChymo) assay.; also: in the data most compounds retested in dose-response had high values; type: functional; settings: 9.37 µM
T3 sequence (whole entry): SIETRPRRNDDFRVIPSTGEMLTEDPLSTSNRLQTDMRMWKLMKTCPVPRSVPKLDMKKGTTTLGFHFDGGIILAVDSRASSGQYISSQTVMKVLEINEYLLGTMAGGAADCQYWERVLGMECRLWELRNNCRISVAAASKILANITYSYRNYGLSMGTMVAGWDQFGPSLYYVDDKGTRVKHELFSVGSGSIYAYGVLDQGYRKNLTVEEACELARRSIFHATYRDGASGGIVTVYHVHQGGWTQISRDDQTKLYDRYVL

[8] = organism: Homo sapiens; test: To identify inhibition of the IFN signalling (Jak-Stat) pathway via expression of an eGFP reporter gene under the control of an IFN-stimulated response element (ISRE) containing MxA promoter.; type: functional; settings: 30 µM
[9] = target: T4, Tyrosyl-tRNA synthetase, putative (Trypanosoma cruzi (strain CL Brener)) (UniProt Q4DSP6); test: Trypanosoma cruzi tyrosyl tRNA synthetase (TcYRS) _High Tyrosine SOP; type: functional; settings: 30 µM; also: in the data most compounds retested in dose-response had high values
T4 sequence (whole entry): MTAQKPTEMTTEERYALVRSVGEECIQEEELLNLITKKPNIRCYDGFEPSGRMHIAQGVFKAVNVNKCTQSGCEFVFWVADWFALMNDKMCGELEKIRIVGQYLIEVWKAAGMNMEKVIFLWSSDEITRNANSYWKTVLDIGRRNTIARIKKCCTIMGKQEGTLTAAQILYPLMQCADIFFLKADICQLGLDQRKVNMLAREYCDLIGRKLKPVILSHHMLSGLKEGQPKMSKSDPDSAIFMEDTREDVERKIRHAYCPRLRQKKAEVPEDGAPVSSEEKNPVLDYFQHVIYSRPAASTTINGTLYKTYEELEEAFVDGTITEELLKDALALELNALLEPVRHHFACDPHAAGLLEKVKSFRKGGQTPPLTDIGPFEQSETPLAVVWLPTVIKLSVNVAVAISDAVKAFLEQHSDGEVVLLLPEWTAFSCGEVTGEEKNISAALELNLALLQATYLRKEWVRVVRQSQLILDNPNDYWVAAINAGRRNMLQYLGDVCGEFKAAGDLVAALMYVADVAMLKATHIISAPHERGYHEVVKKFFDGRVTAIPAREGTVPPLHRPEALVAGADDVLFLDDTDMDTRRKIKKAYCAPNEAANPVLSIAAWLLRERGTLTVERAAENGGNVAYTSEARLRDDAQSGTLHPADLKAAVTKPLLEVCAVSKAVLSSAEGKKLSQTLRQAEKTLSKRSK

[10] = target: T4, Tyrosyl-tRNA synthetase, putative (Trypanosoma cruzi (strain CL Brener)); test: Trypanosoma cruzi tyrosyl tRNA synthetase (TcYRS) SOP; type: functional; settings: 30 µM
[11] = target: Chromo domain-containing protein 1 (Saccharomyces cerevisiae (strain ATCC 204508 / S288c) (Baker's yeast)) (UniProt P32657); test: ScCHD-1 Enzyme Inhibition Assay; type: functional; settings: 30 µM; also: in the data most compounds retested in dose-response had high values
Chromo domain-containing protein 1 (Saccharomyces cerevisiae (strain ATCC 204508 / S288c) (Baker's yeast)), sequence (P32657 whole entry, the tested form may be a part): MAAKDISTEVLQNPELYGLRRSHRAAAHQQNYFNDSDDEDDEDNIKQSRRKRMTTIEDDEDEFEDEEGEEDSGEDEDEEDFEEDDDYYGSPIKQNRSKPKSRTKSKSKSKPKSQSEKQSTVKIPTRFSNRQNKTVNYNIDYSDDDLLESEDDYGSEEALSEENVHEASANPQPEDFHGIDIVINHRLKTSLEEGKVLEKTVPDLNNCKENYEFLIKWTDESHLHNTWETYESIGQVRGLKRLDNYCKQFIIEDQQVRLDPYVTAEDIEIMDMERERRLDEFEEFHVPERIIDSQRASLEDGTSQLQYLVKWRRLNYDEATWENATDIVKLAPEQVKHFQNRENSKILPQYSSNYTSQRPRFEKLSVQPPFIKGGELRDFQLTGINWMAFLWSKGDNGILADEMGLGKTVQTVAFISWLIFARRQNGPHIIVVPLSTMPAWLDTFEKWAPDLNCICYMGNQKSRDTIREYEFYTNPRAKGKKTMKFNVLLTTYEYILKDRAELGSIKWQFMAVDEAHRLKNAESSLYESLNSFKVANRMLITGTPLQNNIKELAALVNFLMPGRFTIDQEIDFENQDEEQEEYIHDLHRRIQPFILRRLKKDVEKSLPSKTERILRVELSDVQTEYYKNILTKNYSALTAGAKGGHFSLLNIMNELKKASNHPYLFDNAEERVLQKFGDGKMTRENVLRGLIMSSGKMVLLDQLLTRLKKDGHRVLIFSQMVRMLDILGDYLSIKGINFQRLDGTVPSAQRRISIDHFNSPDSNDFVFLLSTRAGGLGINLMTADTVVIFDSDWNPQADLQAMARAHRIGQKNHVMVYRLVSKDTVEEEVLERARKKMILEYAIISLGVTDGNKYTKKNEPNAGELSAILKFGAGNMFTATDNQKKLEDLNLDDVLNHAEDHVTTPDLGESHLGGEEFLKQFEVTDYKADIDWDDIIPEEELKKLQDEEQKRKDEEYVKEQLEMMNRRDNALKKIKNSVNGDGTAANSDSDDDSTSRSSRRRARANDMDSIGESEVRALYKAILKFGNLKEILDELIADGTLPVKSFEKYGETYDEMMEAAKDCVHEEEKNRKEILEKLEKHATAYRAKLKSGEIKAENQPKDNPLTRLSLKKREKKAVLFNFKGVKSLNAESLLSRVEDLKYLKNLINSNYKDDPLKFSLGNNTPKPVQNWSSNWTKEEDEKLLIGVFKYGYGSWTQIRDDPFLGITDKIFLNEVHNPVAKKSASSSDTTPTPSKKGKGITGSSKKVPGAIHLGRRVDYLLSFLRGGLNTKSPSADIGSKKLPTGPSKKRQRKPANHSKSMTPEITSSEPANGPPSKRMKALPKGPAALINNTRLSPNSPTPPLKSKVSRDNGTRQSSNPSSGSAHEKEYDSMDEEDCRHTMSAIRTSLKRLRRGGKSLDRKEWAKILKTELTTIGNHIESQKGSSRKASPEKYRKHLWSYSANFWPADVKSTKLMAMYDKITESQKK

Protein translocase subunit SecA (Escherichia coli (strain K12)), sequence (P10408 whole entry): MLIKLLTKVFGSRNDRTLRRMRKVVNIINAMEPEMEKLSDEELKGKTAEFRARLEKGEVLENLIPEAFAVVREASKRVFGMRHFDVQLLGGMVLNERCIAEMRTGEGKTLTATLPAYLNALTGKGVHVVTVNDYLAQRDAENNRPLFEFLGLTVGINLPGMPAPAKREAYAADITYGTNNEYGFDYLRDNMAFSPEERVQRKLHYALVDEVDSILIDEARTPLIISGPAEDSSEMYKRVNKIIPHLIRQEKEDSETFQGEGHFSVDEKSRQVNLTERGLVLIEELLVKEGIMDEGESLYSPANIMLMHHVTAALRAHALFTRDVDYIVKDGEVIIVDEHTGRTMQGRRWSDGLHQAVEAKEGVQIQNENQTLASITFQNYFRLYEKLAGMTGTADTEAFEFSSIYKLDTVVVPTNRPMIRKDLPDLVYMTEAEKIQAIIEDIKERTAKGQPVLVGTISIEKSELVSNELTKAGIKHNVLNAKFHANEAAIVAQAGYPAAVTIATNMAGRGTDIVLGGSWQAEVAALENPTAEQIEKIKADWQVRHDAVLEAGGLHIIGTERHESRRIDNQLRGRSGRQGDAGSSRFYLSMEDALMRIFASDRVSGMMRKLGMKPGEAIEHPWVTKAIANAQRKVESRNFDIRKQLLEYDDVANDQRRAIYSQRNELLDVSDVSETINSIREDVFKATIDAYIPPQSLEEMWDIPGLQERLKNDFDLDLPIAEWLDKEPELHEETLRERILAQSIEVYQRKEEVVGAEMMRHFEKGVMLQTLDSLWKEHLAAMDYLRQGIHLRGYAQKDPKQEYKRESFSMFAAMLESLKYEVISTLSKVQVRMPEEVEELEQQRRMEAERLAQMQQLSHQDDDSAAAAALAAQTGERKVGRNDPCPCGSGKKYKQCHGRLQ
Sialic acid-binding Ig-like lectin 9 (Homo sapiens), sequence (Q9Y336 whole entry): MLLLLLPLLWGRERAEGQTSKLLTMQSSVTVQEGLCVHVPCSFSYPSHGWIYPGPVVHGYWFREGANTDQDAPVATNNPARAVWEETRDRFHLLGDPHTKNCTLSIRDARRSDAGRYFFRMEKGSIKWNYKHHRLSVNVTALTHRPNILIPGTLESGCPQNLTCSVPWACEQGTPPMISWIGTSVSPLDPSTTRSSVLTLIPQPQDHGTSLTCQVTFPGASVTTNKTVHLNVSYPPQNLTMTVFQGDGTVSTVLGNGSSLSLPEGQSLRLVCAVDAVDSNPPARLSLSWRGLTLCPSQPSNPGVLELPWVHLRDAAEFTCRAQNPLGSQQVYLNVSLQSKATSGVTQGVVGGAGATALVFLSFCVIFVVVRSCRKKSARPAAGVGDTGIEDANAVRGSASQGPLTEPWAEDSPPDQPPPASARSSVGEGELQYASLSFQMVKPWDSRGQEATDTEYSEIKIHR

Structure (SMILES)	Percent Effect [1] [%]	Percent Effect [2] [%]	Percent Effect [3] [%]	Percent Effect [4] [%]	Percent Effect [5] [%]	Percent Effect [6] [%]	Percent Effect [7] [%]	Percent Effect [8] [%]	Percent Effect [9] [%]	Percent Effect [10] [%]	Percent Effect [11] [%]
Cc1noc([C@H]2C[C@@H]3CCN(CC4CC4)C[C@H]3O2)n1	-4.27	7.79	4.66	0.715	-1.48	-0.645	3.13	4.2	-1.06	3.85	-3.28
O=C(NCCCn1cccn1)C1(c2ccc(F)cc2)CC1	0.73	16.4	0.361	3.37	3.72	10.4	8.87	-5.73	6.45	12.5	-4.26
Cc1ccc(CN(CCCn2ccnc2)Cc2c[nH]cn2)s1	-8.11	9.46	-4.5	6	0	1.62	11.4	9.27	9.68	14.3	-25.7
Cc1ccc2c(ccn2CCC(=O)NC[C@@H]2CCCN3CCCC[C@H]23)c1	-5.55	12	-3.71	5.07	4.71	-6.87	14.1	-2.77	3.17	10.3	-4.06
O=C(N1CCCO1)[C@@]12CCO[C@@H]1CCN(Cc1ccccc1)C2	-2.49	2.67	-2.01	8.06	-4.25	-22.8	6.67	0.724	4.17	10	-6.13
c1cncc(COCc2nnc3n2CCN(Cc2ccsc2)C3)c1	-1.63	13	2.4	6.44	-2.26	-23.4	19.6	25	3.23	8.64	-2.81
O[C@H]1[C@H](n2cc(-c3ccccc3)nn2)c2ccccc2C12CCNCC2	-1.97	6.94	-7.62	0.48	1.65	-1.77	10.2	12.5	5.26	15.4	-2.48
COC(=O)c1cc(OCC2CCC2)cc(C(=O)N[C@@H]2CNCC[C@H]2O)c1	-7.97	0	-18.2	10.2	-0.392	-2.73	4.44	36	0	0	-7.21
O=C(CSCC1CC1)N1CCCC(c2nccn2Cc2ccncc2)C1 (stereo not given)	-2.74	15.3	-12.9	10.9	2.62	2.65	7.37	-2.75	3.16	10.3	-2.97
CN(C)C(=O)c1ccc2c(c1)N(C)C(CC(=O)NCCC(C)(C)C)CO2 (stereo not given)	-3.89	9.72	3.96	13.4	5.73	22.1	14.4	2.35	3.16	10.3	-5.3
c1ccc(C[C@H]2[C@H](N3CCOCC3)CCN2Cc2cccnc2)cc1	-1.09	2.67	3.8	7.7	-5.21	-56.1	4.1	-7.93	1.04	12.5	-4.71
Cn1cc(N2CC3(CCN(CC4CCOCC4)CC3)OCC2=O)cn1	-1.91	9.33	1.65	6.72	-0.197	2.99	19.8	17.2	4.23	12.8	-4.82
Cc1scc(C(=O)N2CCC3(CCCN(C)C3=O)C2)c1-c1ccccc1 (stereo not given)	-0.994	0	1.8	-1.74	-3.09	1.91	7.41	-8.13	-2.65	9.76	-4.36
COCc1nc(CN2CCC3(CCCO3)CCC2=O)no1 (stereo not given)	-7.29	5.33	-4.46	6.25	7.3	-2.6	12	10.4	6.01	3.7	-5.51
CC(=O)N(Cc1ncc(C(C)C)o1)C1CCN(Cc2nccn2C)C1 (stereo not given)	-2.57	13.5	-4.73	4.8	3.25	-1.29	14.4	-11.4	10.9	28.1	-1.74
Cc1csc(N2CCN(C(=O)CCC(=O)c3ccc(C)s3)CC2)n1	-3.76	8.11	-7.25	1.58	1.79	-12.4	13.5	23	7.39	25.9	17.6
Cc1noc(CCCC(=O)NC(C)c2ccccn2)n1 (stereo not given)	-1.78	18.4	-1.11	2.7	3.01	2.68	6.52	3.32	10.3	21.9	-13.2
O=C(NCCCn1cccn1)C1(c2ccc(Br)cc2)CC1	0.127	8.22	12.9	-1.49	-3.13	2.73	10.1	8.94	4.3	10	-4.29
CN1CCCCC1c1ncc2c(n1)CCN(Cc1ccccc1Cl)C2 (stereo not given)	1.96	-13.3	4.6	2.83	3.74	2.56	18.9	-3.83	19.1	14.1	1.52
CN(C)CC1CN(C(=O)NCc2ccccc2)Cc2nccn2C1 (stereo not given)	-2.59	13.7	-1.1	4.01	-1.59	-3.19	5.39	3.73	3.12	6.17	1.81
